# Laboratory results from PubChem BioAssay (NCATS).
# Inconclusive results are not listed. Where a call stands in place of a potency, no number is given. The source made the active and inactive calls. Unless noted, calls follow the shape of the dose curve; as a rule, active = well fitted curve in the direction sought with a large enough effect; inconclusive = small, poorly fitted or top-dose-only effect, or another doubt; inactive = no such curve, though single readings can be large; an effect the other way counts as inactive or inconclusive.
# Columns and labels:
# [1] = target: Ferritin light chain (Equus caballus) (UniProt P02791); assay: qHTS Validation Assay for Identification of Novel General Anesthetics (AID 2323); also: series mostly up to about 77 µM
# Method in brief: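 Competitive displacement of the profluorescent anesthetic 1-AMA (50% saturated, PBS) from 10 uM apoferritin, 10 min, room temperature. Activity is normalized 380/535 nm fluorescence; concentration-response fitted with a four-parameter Hill equation.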
# [2] = Cytometric Cell-Based qHTS for Inhibitors of the mTORC1 Signaling Pathway in MEF (Tsc2-/-, p53-/-) Cells (AID 2660);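 also: percent of cells above a phospho-rpS6 to PI ratio cutoff in each well; series mostly up to about 38 µM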
# Method in brief: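 Immunofluorescence qHTS of rpS6 Ser235/236 phosphorylation: MEFs (Tsc2-/-, p53-/-) treated 24 h, 37 C, in DMEM + 10% FBS. Alexa-488 signal normalized to PI count, referenced to rapamycin (7.5 nM) and DMSO; PI cell number recorded for viability.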
# [3] = High Content Imaging Cell-Based qHTS for Inhibitors of the mTORC1 Signaling Pathway in MEF (Tsc2-/-, p53-/-) Cells (AID 2666);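 also: percent of cells scored positive for phospho-rpS6 Ser235/236 immunostaining by imaging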
# Method in brief: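 Phospho-rpS6 (Ser235/236) immunofluorescence, normalized and scored as % positive cells using rapamycin and DMSO controls, was read in empty-vector Tsc2-/-, p53-/- MEFs after 24 h compound exposure at 37 C; propidium iodide counted cells.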
# [4] = High Content Imaging Cell-Based qHTS for Inhibitors of the mTORC1 Signaling Pathway in MEF Cells (AID 2667);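 also: Tsc2-/- p53-/- MEFs stably re-expressing wild-type Tsc2 exposed 24 h; series mostly up to about 38 µM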
# Method in brief: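 WT MEFs (Tsc2-/-, p53-/- re-expressing Tsc2), in DMEM + 10% FBS, were treated with compound for 24 h at 37 C. Cells were then fixed and stained for phospho-rpS6 Ser235/236 with propidium iodide as cell count. Values are % positive cells, with thresholds set against rapamycin-treated cells.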
# [5] = Cytometry Cell-Based qHTS for Inhibitors of the mTORC1 Signaling Pathway in MEF cells (AID 2668);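 also: Tsc2-/- p53-/- mouse embryonic fibroblasts stably re-expressing wild-type Tsc2; percent cells positive for phospho-rpS6 Ser235/236 relative to propidium iodide stain; series mostly up to about 38 µM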
# Method in brief: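 Phospho-rpS6 (Ser235/236) immunofluorescence over PI signal, scored as % positive cells using thresholds from 7.5 nM rapamycin and DMSO wells, after 24 h compound exposure of WT-Tsc2-rescued Tsc2-/-, p53-/- MEFs. PI cell count recorded for viability.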
# [6] = Validation screen for small molecules that induce DNA re-replication in MCF 10A normal breast cells (AID 463097); also: nearly all actives have a fitted effect of over 60% in size; also: potency is read from the fitted curve at half-maximal effect
# Method in brief: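 Read-out is Hoechst total nuclear intensity by fluorescence scanning imager, flagging increased high-DNA-content nuclei. Compounds were incubated with MCF 10A cells for 48 hr (37 C, 5% CO2) before 40 min staining.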
# [7] = target: Ubiquitin carboxyl-terminal hydrolase 2 (Homo sapiens) (UniProt O75604); assay: qHTS Validation Assay for Inhibitors of Ubiquitin-specific Protease USP2a Using CHOP2 as the Reporter (AID 463106)
# Method in brief: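 USP2 core (10 nM final) was preincubated with compound 30 min at RT in pH 8.0 Tris/CaCl2/beta-ME/CHAPS buffer. Ub-CHOP2 and reporter substrate (25 nM final each) were then added, with fluorescence (Ex 485/Em 531) read after 60 min. Data were normalized to NEM full inhibition and fitted to concentration-response curves.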
# [8] = target: DNA polymerase III PolC-type (Bacillus subtilis (strain 168)) (UniProt P13267); assay: qHTS Validation Assay for the Inhibitors of DNA Replication in Gram-Positive Bacteria (AID 485295);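 also: reconstituted holoenzyme with PolC plus beta clamp SSB and primase; PicoGreen fluorescence of double-stranded DNA made on primed circular M13 template; series mostly up to about 57 µM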
# Method in brief: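 Double-stranded DNA product detected by PicoGreen fluorescence after EDTA quench. Compound incubated with B. subtilis holoenzyme (PolC, beta subunit, SSB, primase) before substrate addition; primed replication of M13Gori with dNTPs and NTPs at room temperature; DMSO defines 0% inhibition.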
# [9] = target: Tumor susceptibility gene 101 protein (Homo sapiens) (UniProt Q99816); assay: qHTS Validation Assay for Iinhibitors of HIV-1 Budding by Blocking the Interaction of PTAP/TSG101 (AID 485342; calls by dose curve)
# Method in brief: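 Fluorescence polarization of 50 nM FITC-PTAP peptide bound to 10 uM Tsg101 binding domain was read after 20 min room-temperature incubation with compounds, in 10 mM HEPES pH 7.5, 0.15 M NaCl, 0.01% Tween 20.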
# [10] = target: Beta-2 adrenergic receptor (Homo sapiens) (UniProt P07550); assay: qHTS validation assay of beta-arrestin-biased ligands of beta2-adrenergic receptor (AID 485366)
# Method in brief: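 Arrestin-recruitment (Tango) reporter: ligand-bound beta2-AR recruits beta-arrestin, releasing tTA, which upregulates luciferase. Titrations of up to 46 microM incubated 18 hr at 37 degrees C before luminescent readout.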
# [11] = target: ATP-dependent 6-phosphofructokinase (Trypanosoma brucei brucei) (UniProt O15648); assay: qHTS Validation Assay to Find Inhibitors of T. brucei phosphofructokinase (AID 485368); conditions: outcome: dose series up to 57.5 µM
# Method in brief: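 Steps: substrate mix (0.5 mM F6P, 0.1 mM ATP, MgCl2, TEA pH 8.0); compound; 1.25 nM T. brucei PFK; 45 min RT; ATP depletion 10 min; ADP-to-ATP detection 10 min; luminescence read; curve fitting and classification.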
# [12] = Quantitative high throughput screen for delayed death inhibitors of the malarial parasite plastid, 96 hour incubation (AID 488745); also: nearly all actives have a fitted effect of over 70% in size; also: potency is read from the fitted curve at half-maximal effect
# Method in brief: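 Luciferase-expressing P. falciparum in erythrocytes (2% hematocrit, 0.1% parasitemia) incubated with compound for 96 h at 37 C, 5% CO2, in RPMI 1640 with 0.5% Albumax. Growth inhibition read as decreased luminescence.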
# [13] = Quantitative high throughput screen for delayed death inhibitors of the malarial parasite plastid, 48 hour incubation (AID 488752); also: nearly all actives have a fitted effect of over 65% in size; also: potency is read from the fitted curve at half-maximal effect
# Method in brief: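 Erythrocytes infected with firefly luciferase-expressing P. falciparum (2% hematocrit, 0.1% parasitemia) cultured with compound for 48 h at 37 C, 5% CO2, in RPMI 1640/0.5% Albumax. Growth inhibition read as loss of luminescence.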
# [14] = target: Thioredoxin reductase 1, cytoplasmic (Rattus norvegicus) (UniProt O89049); assay: qHTS Assay for Substrates of Mammalian Selenoprotein Thioredoxin Reductase 1 (TrxR1) (AID 488772);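 also: NADPH fluorescence in the first read after selenite addition and not the 8 min delta; series mostly up to about 57 µM; a drop in NADPH fluorescence below the no-compound background marks a TrxR1 substrate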
# Method in brief: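 Quantitative HTS in Tris-HCl buffer at pH 7.5 with EDTA and Tween-20, using rat TrxR1, 400 uM NADPH and 400 uM selenite (final). A fall in initial NADPH fluorescence relative to background marked substrate behaviour.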
# [15] = target: Flap endonuclease 1 (Homo sapiens) (UniProt P39748); assay: qHTS Validation Assay for the Inhibitors of Human Flap endonuclease 1 (FEN1) (AID 488816)
# Method in brief: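 Human FEN1 (10 nM) preincubated 15 min at room temperature with compounds, then flap DNA substrate added at 50 nM final. Fluorescence read at 0 and 15 min; concentration-response fitted with four-parameter Hill equation.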
# [16] = target: RecQ-like DNA helicase BLM (Homo sapiens) (UniProt P54132); assay: qHTS Validation Assay for Inhibitors of Bloom's syndrome helicase (BLM) (AID 2364)
# Method in brief: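 50 nM BLM preincubated 15 min at room temperature with compound in pH 8.0 Tris buffer containing 2.5 ug/ml poly(dI-dC); started with 200 nM TAMRA/BHQ-2 forked duplex and 2 mM ATP (final). Unwinding read as TAMRA fluorescence increase, two reads 2 h apart.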
# [17] = qHTS Validation Assay to Find Inhibitors of Chronic Active B-Cell Receptor Signaling (AID 485345; active = well fitted curve in the direction sought with a large enough effect in the main read-out, with a control signal flat, not every such curve was filed as active)
# Method in brief: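 TMD8 ABC-DLBCL cells stably carrying doxycycline-inducible IkappaBalpha–green luciferase fusion plus unfused red luciferase; compounds 46 uM to 3 nM, 4 h at 37C with doxycycline. Corrected green/red luminescence ratio normalized to 10 uM MG-132 and basal cell wells; curves fitted.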
# [18] = target: Thioredoxin reductase 1, cytoplasmic (Rattus norvegicus) (UniProt O89049); assay: qHTS Assay for Inhibitors of Mammalian Selenoprotein Thioredoxin Reductase 1 (TrxR1) (AID 488773); conditions: Potency: inhibition;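 also: drop in NADPH fluorescence over an 8 min run after selenite addition; series mostly up to about 57 µM; nearly all actives have a fitted effect of over 40% in size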
# Method in brief: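 Steps: enzyme (90 nM) plus NADPH (400 uM final), 5 min at ~22 deg C; compound added, 15 min; selenite (400 uM final) added; fluorescence followed for 8 min. Concentration-response curves derived from the normalized delta values.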
# [19] = target: ATP-dependent DNA helicase Q1 (Homo sapiens) (UniProt P46063); assay: qHTS Validation Assay for Inhibitors of RecQ-Like Dna Helicase 1 (RECQ1) (AID 2353)
# Method in brief: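 50 nM RECQ1T1 preincubated 15 min with compound in Tris pH 8.0 buffer with MgCl2, DTT, Tween-20 and 2.5 ug/ml poly(dI-dC); started with 200 nM TAMRA/BHQ-2 forked duplex and 2 mM ATP. Unwinding read as fluorescence (525/598 nm), two reads 2 h apart.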
# Chain of Tumor susceptibility gene 101 protein (Homo sapiens) (Q99816 whole entry, looked up, the tested form may be a part): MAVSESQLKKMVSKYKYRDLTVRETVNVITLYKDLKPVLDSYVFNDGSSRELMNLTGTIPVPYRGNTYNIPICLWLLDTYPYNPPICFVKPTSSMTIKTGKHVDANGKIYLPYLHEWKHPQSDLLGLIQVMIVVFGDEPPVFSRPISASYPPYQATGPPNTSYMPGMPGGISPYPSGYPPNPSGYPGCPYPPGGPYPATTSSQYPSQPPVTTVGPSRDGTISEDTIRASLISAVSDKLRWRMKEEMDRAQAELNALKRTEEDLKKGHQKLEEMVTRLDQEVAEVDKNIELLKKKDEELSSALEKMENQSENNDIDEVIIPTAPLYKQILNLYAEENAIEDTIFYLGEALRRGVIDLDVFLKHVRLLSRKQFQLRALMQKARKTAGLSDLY
# Chain of Ferritin light chain (Equus caballus) (P02791 2-175 limits assumed): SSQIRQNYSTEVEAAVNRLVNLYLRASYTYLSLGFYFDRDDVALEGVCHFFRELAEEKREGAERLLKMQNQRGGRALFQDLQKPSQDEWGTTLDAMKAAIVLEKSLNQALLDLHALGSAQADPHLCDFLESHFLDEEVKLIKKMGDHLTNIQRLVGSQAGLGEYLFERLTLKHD
# Chain of Ubiquitin carboxyl-terminal hydrolase 2 (Homo sapiens) (O75604 whole entry, looked up): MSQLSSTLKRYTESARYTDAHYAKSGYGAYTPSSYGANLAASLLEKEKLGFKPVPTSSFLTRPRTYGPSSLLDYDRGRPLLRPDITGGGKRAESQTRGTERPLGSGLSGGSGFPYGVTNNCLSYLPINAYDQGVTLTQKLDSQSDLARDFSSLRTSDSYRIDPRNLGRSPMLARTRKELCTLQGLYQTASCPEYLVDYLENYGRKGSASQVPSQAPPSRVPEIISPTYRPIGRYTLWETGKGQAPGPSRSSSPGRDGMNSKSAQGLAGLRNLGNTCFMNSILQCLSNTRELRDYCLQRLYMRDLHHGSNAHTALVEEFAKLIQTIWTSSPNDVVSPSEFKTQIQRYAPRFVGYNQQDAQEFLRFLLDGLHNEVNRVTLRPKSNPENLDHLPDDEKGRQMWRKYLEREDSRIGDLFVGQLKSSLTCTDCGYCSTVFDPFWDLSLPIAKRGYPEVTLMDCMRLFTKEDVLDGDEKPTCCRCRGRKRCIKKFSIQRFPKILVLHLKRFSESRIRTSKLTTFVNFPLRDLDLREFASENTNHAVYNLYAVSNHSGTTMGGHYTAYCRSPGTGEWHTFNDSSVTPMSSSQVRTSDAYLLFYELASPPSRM
# Chain of ATP-dependent 6-phosphofructokinase (Trypanosoma brucei brucei) (O15648 whole entry, looked up): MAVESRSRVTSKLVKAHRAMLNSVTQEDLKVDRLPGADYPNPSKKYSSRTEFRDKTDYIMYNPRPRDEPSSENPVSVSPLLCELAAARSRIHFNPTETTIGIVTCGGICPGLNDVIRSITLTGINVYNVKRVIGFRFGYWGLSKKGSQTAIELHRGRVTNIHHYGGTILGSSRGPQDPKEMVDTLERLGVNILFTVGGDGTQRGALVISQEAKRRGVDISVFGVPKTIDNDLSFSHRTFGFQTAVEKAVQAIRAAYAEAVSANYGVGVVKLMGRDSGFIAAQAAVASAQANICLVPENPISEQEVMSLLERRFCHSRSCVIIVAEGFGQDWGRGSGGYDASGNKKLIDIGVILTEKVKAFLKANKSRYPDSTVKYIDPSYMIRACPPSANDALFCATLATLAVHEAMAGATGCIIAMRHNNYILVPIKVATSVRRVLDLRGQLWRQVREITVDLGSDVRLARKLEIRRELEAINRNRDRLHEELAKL
# Chain of Thioredoxin reductase 1, cytoplasmic (Rattus norvegicus) (O89049 whole entry, looked up): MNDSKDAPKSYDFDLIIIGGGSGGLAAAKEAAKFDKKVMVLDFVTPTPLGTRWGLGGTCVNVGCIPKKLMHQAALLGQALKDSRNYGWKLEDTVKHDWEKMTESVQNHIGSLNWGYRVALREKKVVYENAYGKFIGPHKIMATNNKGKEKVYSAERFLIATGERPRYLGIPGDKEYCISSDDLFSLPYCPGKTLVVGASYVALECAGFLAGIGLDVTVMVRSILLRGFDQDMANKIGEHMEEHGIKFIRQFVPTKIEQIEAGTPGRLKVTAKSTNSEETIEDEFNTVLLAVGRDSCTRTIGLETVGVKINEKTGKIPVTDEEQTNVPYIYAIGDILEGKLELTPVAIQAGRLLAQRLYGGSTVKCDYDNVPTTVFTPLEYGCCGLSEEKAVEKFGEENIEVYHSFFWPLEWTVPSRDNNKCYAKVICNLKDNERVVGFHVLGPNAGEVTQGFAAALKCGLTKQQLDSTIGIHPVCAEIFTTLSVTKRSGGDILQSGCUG
# Chain of RecQ-like DNA helicase BLM (Homo sapiens) (P54132 whole entry, looked up): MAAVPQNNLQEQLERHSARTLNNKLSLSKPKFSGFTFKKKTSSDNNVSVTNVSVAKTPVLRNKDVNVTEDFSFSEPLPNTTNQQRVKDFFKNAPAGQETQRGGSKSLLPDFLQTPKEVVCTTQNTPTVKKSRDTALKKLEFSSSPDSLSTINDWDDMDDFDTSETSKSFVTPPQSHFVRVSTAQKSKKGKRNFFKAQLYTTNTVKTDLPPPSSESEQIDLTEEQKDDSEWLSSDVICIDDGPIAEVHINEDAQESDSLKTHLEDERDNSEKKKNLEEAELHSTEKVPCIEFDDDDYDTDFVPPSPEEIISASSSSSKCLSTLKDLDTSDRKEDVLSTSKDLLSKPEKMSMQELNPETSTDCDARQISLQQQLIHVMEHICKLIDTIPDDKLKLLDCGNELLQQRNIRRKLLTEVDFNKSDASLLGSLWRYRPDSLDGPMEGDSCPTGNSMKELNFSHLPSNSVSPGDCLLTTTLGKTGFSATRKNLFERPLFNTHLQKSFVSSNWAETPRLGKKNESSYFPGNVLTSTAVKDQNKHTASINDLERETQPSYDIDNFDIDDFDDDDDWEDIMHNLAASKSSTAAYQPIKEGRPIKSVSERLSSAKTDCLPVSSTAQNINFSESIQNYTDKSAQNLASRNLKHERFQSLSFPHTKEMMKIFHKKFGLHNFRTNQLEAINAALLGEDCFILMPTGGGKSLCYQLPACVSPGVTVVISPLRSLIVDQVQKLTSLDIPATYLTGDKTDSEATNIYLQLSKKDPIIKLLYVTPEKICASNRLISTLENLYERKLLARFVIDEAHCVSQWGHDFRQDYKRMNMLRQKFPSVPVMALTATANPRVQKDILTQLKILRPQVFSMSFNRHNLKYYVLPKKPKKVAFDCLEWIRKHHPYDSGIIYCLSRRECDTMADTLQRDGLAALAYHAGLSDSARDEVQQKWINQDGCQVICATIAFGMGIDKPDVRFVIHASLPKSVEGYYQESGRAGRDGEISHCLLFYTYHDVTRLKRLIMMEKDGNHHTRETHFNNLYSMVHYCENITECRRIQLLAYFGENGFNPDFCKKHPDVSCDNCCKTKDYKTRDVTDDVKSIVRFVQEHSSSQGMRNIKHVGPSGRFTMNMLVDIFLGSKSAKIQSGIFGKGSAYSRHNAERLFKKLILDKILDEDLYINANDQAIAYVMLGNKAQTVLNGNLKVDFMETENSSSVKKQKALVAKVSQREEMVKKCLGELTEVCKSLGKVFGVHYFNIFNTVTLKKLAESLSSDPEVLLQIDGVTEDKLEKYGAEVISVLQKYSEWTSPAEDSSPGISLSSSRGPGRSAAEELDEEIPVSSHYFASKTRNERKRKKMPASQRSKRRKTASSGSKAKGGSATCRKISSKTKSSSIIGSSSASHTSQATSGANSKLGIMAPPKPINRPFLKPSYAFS
# Chain of DNA polymerase III PolC-type (Bacillus subtilis (strain 168)) (P13267 whole entry, looked up): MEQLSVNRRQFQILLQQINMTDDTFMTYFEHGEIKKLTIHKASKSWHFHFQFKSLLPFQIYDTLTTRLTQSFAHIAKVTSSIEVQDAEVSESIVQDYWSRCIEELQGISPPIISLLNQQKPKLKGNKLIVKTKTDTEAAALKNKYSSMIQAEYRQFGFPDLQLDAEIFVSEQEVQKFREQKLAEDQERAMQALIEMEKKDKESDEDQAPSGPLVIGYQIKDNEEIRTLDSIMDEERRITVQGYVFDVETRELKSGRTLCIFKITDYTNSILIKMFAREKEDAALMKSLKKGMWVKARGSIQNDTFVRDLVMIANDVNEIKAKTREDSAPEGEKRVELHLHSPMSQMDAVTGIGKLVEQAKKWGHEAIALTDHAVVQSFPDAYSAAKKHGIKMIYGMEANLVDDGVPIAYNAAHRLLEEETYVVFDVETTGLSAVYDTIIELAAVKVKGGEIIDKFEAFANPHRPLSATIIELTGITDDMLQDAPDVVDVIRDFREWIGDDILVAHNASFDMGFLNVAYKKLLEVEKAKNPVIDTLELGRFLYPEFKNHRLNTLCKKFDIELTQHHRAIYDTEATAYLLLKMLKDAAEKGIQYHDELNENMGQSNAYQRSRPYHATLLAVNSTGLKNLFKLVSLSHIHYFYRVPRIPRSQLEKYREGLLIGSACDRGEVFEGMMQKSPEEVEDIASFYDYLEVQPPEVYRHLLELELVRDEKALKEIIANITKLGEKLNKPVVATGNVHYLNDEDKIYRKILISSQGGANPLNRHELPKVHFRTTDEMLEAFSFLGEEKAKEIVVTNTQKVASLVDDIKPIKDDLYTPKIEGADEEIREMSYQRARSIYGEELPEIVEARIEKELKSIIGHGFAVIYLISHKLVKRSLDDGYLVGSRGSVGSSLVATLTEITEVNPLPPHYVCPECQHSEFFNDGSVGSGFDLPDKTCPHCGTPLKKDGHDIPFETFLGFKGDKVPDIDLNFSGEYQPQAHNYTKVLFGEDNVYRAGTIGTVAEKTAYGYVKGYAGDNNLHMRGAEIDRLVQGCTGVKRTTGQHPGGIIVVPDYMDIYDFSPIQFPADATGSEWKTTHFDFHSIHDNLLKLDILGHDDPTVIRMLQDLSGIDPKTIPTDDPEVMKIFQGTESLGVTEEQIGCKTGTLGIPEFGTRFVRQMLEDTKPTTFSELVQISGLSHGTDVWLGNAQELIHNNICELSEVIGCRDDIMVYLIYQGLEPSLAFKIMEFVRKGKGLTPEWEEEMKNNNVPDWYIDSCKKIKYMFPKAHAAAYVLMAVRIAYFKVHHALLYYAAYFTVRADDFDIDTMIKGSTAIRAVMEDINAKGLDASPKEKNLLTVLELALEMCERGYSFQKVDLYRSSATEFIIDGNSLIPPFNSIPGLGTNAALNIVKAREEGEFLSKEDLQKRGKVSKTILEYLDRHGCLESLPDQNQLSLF
Compound,outcome [1],outcome [2],Potency [3],Potency [4],Potency [5],Potency [6],outcome [7],Potency [8],outcome [9],outcome [10],outcome [11],Potency [12],Potency [13],outcome [14],Potency [15],Potency [16],Potency [17],Potency [18],Potency [19]
C[C@]12C=CC(=O)C=C1CC[C@H]1[C@@H]3C[C@@H](O)[C@](O)(C(=O)CO)[C@@]3(C)C[C@H](O)[C@@]12F,inactive,inactive,inactive,inactive,inactive,inactive,inactive,inactive,inactive,inactive,inactive,inactive,inactive,inactive,inactive,–,–,–,–
c1cnc(N2CCN(Cc3ccc4c(c3)OCO4)CC2)nc1,inactive,inactive,inactive,inactive,inactive,inactive,inactive,inactive,inactive,inactive,–,inactive,inactive,inactive,–,inactive,inactive,–,–
CN(C)CC/C=C1\c2ccccc2COc2ccccc21,inactive,–,inactive,inactive,–,inactive,–,inactive,inactive,inactive,–,inactive,inactive,–,inactive,inactive,inactive,inactive,–
NC(N)=N/N=C/c1c(Cl)cccc1Cl,inactive,inactive,inactive,inactive,–,inactive,–,inactive,inactive,inactive,inactive,–,inactive,inactive,–,–,inactive,–,–
Cc1ccc(=O)n(-c2ccccc2)c1,inactive,inactive,inactive,inactive,–,inactive,inactive,inactive,inactive,inactive,inactive,inactive,inactive,–,inactive,–,inactive,inactive,–
CCO/C([O-])=N/c1c[n+](N2CCOCC2)no1,inactive,inactive,inactive,inactive,inactive,inactive,–,inactive,inactive,inactive,–,–,inactive,inactive,inactive,–,inactive,inactive,–
CCCCNc1c(C(=O)OCC)c(C)nc2c1cnn2CC,inactive,inactive,inactive,inactive,–,–,inactive,inactive,inactive,inactive,–,–,–,–,inactive,–,–,–,–
CCCCCN(CCCCC)C(=O)C(CCC(=O)O)NC(=O)c1ccc(Cl)c(Cl)c1 (configuration not stated),inactive,–,inactive,inactive,–,inactive,inactive,inactive,inactive,inactive,–,inactive,inactive,–,inactive,–,inactive,inactive,inactive
CCCN(CCC)CCc1cccc2c1CC(=O)N2,inactive,inactive,inactive,inactive,inactive,inactive,inactive,inactive,inactive,inactive,–,inactive,inactive,–,inactive,–,inactive,–,–
COc1cc(C(=O)OCCCN2CCCN(CCCOC(=O)c3cc(OC)c(OC)c(OC)c3)CC2)cc(OC)c1OC,inactive,–,inactive,–,–,–,inactive,inactive,inactive,inactive,–,6.57 µM (active),13.1 µM (active),inactive,inactive,inactive,–,–,–
Nc1ncn([C@@H]2O[C@H](CO)[C@@H](O)[C@H]2O)c(=O)n1,inactive,–,inactive,–,–,3.16 µM (active),inactive,inactive,inactive,inactive,–,inactive,inactive,–,inactive,–,–,inactive,inactive
COc1cc(Cc2cnc(N)nc2N)cc(OC)c1OC,inactive,–,inactive,inactive,inactive,inactive,–,inactive,inactive,–,–,inactive,inactive,–,–,–,inactive,–,–
N[C@@H](COP(=O)(O)O)C(=O)O,inactive,inactive,inactive,inactive,inactive,inactive,–,inactive,inactive,inactive,–,inactive,inactive,inactive,inactive,–,inactive,inactive,–
OCCN1CCN(CCCN2c3ccccc3C=Cc3ccccc32)CC1,inactive,inactive,inactive,inactive,inactive,inactive,inactive,inactive,inactive,inactive,–,13.1 µM (active),–,–,inactive,inactive,inactive,inactive,–
CC(=O)OCC1=C(C(=O)O)N2C(=O)[C@@H](NC(=O)Cc3cccs3)[C@H]2SC1,inactive,–,inactive,inactive,inactive,inactive,inactive,inactive,inactive,inactive,–,inactive,inactive,inactive,–,–,inactive,–,–
CCN(Cc1ccncc1)C(=O)C(CO)c1ccccc1 (configuration not stated),inactive,inactive,inactive,inactive,inactive,inactive,inactive,inactive,inactive,inactive,inactive,inactive,inactive,inactive,inactive,–,inactive,inactive,–
Cc1ccc(Cl)c(Nc2ccccc2C(=O)O)c1Cl,inactive,–,inactive,inactive,inactive,14.1 µM (active),inactive,inactive,inactive,inactive,–,inactive,inactive,inactive,inactive,–,–,–,–
